# Source: PubChem (National Center for Advancing Translational Sciences (NCATS))
# Rows were chosen to be rich in hits. Some 3.9% of all compounds tested hit in one or more screens of this group.
# HT1080 IDH1KD tx: toxicity to HT-1080 IDH1 knockdown cells (counter line). HT-1080 IDH1 knockdown viability, ATP luminescence, 48 h. Potency, µM (top dose mostly 46.1 µM), without a hit: top-dose activity, negative = toxicity, usual class: cytotoxic. 2% of 360,000 active;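 note: 0% = DMSO wells and -100% = cell-free medium wells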
#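 Luminescent ATP read-out (CellTiter-Glo, 10 min at room temperature) after 48 h compound exposure at 37 °C gave viability of IDH1-knockdown HT-1080 cells. Activity was normalised to DMSO and cell-free wells, then fitted as concentration-response curves.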
# ATXN2 expr inh: reduces ATXN2 reporter expression in HEK-293 cells. Potency, µM (titrated, usually from 57 µM), inactives show at the highest dose activity change, negative = inhibition, usual class: inhibitors. HEK-293 ATXN2-luciferase reporter, luminescence, 24 h. 0.72% of 360,000 active; note: % is set by controls: 0 for no effect and ±100 for the full control effect; nearly all actives have a fitted effect of over 55% in size
#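 qHTS (up to 57 uM final) was run with 24 h compound exposure of reporter cells at 37 °C. Each well was multiplexed: SteadyGlo luminescence measured ATXN2-luciferase expression after a fluorogenic Gly-Phe-AFC viability readout (25 uM final).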
# HepG2 tox-1: counter-screen for TGF-b inhibitors: cytotoxicity in HepG2 cells. HepG2 CAGA-GFP viability, ATP luminescence, 18 h. Potency, µM (highest dose often 46.1 µM), without a hit: top-dose activity change, negative = cytotoxicity, hits mostly cytotoxic. 0.76% of 410,000 active
#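 HepG2 CAGA-GFP cells (1000/well, DMEM with 1% FBS) received compound, then TGF-beta at 500 pg/mL final, and were incubated 18 hours at 37 degrees C. Viability was read by CellTiter-Glo luminescence. Media-only wells were set as complete cell-killing and DMSO as no toxicity.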
# TGFb SMAD3 inh: TGF-b pathway inhibition. HepG2 CAGA-GFP TGF-b/SMAD3 reporter, GFP fluorescence, 18 h; TGF-beta stimulated, 500 pg/mL final. Potency, µM (highest dose often 46.1 µM), without a hit: at the highest dose activity, negative = inhibition, actives largely listed as inhibitors. 1.2% of 410,000 active; note: % is set by controls: 0 for no effect and ±100 for the full control effect; nearly all actives have a fitted effect of over 65% in size
#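 Smad-responsive CAGA-GFP expression was quantified in HEPG2 cells exposed to compounds and 500 pg/mL final TGF-beta for 18 h at 37 degrees C; unstimulated wells defined full inhibition.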
# HT1080NT lethal: kills 2HG-producing HT-1080-NT fibrosarcoma cells; HT-1080-NT fibrosarcoma viability, CellTiter-Glo ATP luminescence, 48 h; Potency, µM (doses to about 46.1 µM), for the others: top-dose activity, negative = less viability, most hits filed as cytotoxic; 1.6% of 360,000 active;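 note: NT is the 2HG producing partner of a matched IDH1 knockdown line; 0% = DMSO-treated cells and -100% = media-only wells without cells; nearly all actives have a fitted effect of over 55% in size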
#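 A 48-hour cytotoxicity screen used HT-1080-NT cells plated 2 hours before compound delivery. ATP-based CellTiter-Glo luminescence measured viability, normalized to DMSO and no-cell controls.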
# ATXN viability: viability counter-screen for ATXN expression inhibitors | S2 cells (HEK-293 line with an ATXN2-luciferase reporter) viability, CellTiter-Fluor protease fluorescence, 24 h | Potency, µM (top dose mostly 56.7 µM), most hits filed as cytotoxic | 0.49% of 400,000 active | AID 651635; note: nearly all actives have a fitted effect of over 40% in size
# TGFb CAGA inh: TGF-b pathway inhibition, cherry-pick retest; HepG2 CAGA-GFP TGF-b reporter, GFP fluorescence, 18 h; cells stimulated with TGF-beta, 500 pg/mL; shares compounds with TGFb SMAD3 inh; 63% of 1,600 active; Potency, µM (top dose mostly 46.1 µM), without a hit: at the highest dose activity, negative = inhibition, hits mostly inhibitors; note: % is set by controls: 0 for no effect and ±100 for the full control effect; nearly all actives have a fitted effect of over 65% in size
# HepG2 tox-2: HepG2 cytotoxicity, TGF-b inhibitor counterscreen | Potency, µM (highest dose often 46.1 µM), without a hit: at the highest dose activity, negative = cytotoxicity, most hits filed as inhibitors | 27% of 1,600 active | shares compounds with TGFb SMAD3 inh | HepG2 CAGA-GFP viability, ATP luminescence, 18 h; cells stimulated with TGF-beta, 500 pg/mL | AID 720535; note: % is set by controls: 0 for no effect and ±100 for the full control effect; nearly all actives have a fitted effect of over 70% in size
# CCL64 TGFb inh: TGF-b inhibition, CCL64 orthogonal assay; AID 720536; 41% of 1,600 active; Potency, µM (top dose mostly 46.1 µM), for the others: at the highest dose activity, negative = inhibition, usual class: inhibitors; shares compounds with TGFb SMAD3 inh; CCL64 CAGA-GFP reporter, TGF-b stimulated, GFP fluorescence, 18 h; note: nearly all actives have a fitted effect of over 65% in size
# COP TGFb inh: TGF-b inhibition validated with COP promoter. AID 720537. 3% of 1,600 active. Potency, µM (series often up to 46.1 µM), for inactives: top-dose activity, negative = inhibition, usual class: inhibitors. HepG2 COP-GFP TGF-b reporter, GFP fluorescence, 18 h; cells stimulated by added recombinant TGF-beta. shares compounds with TGFb SMAD3 inh; note: nearly all actives have a fitted effect of over 70% in size
# * = called active by the depositor; i = inactive; ? = inconclusive; . = no result given; [ ] = remark or other dose. Calls come from the whole dose curve; as a rule, active = well fitted curve in the direction sought with a large enough effect; inconclusive = small, poorly fitted or top-dose-only effect, or another doubt; inactive = no such curve, though single readings can be large; an effect the other way counts as inactive or inconclusive. Potency is the fitted concentration of half-maximal effect.
SMILES,HT1080 IDH1KD tx,ATXN2 expr inh,HepG2 tox-1,TGFb SMAD3 inh,HT1080NT lethal,ATXN viability,TGFb CAGA inh,HepG2 tox-2,CCL64 TGFb inh,COP TGFb inh
CC12CCC(=O)C=C1CCC1C2CCC2(C)C(C(=O)CO)CC(O)C12 (stereo unspecified),26.9%,3.3%,1.1%,20.0%,6.8%,i,.,.,.,.
Cc1cnc(-n2ncc(C(=O)NCC3COCCO3)c2C2CC2)nc1-c1cccs1 (stereo unspecified),.,.,.,.,.,i,.,.,.,.
CC(C)(C)OC(=O)NCc1ccc(CNC(=O)c2nc[nH]c2C(=O)NCc2ccc(CNC(=O)OC(C)(C)C)cc2)cc1,-3.5%,-21.5%,-3.2%,-28.4%,-5.2%,i,.,.,.,.
COc1ccc(Cc2c(-c3ccccc3)nc3ccc(Br)cn23)c(C)c1,?,-35.5%,-19.4%,10µM*,?,?,?,?,?,51.1%
O=S(=O)(NC1CCCC1)c1ccc(S(=O)(=O)N2CCc3ccccc32)cc1,?,?,3.6%,?,?,?,9.2µM*,-17.8%,-2.4%,-11.0%
CCc1ccccc1Nc1cc(C(=O)NC(C)c2ccccc2)c2ccccc2n1 (stereo unspecified),.,-34.3%,-24.0%,?,.,?,.,.,.,.
O=C(CNc1ccc(Cl)c(C(F)(F)F)c1)N1CCN(S(=O)(=O)c2ccccc2)CC1,-6.8%,-5.6%,-8.4%,12.6µM*,-1.1%,i,11.6µM*,-2.7%,-25.1%,-10.1%
CC(C)(C)n1ncc2c(=O)n(Cc3cccc(C#N)c3)cnc21,.,.,-31.9%,-2.8%,.,.,.,.,.,.
O=C(CCCc1ccccc1)NC1CC(=O)N(c2ccc(F)cc2)C1 (stereo unspecified),.,.,-7.8%,-2.6%,.,.,.,.,.,.
Cc1c(C(=O)Nc2nonc2-c2ccc(F)cc2)oc2ccc(F)cc12,20.6µM*,28.2µM*,-27.8%,11.2µM*,?,?,13µM*,?,?,55.8%
Cc1cccc(NS(=O)(=O)c2ccc(C)c(C(=O)NC3CCN(Cc4ccccc4)CC3)c2)c1,-10.5%,.,-16.1%,10µM*,-9.6%,.,?,-27.7%,?,5.0%
COc1ccc(Nc2nc(NCC3CCCO3)c3ccccc3n2)c(OC)c1 (stereo unspecified),?,-27.3%[11.3 µM],-10.7%,-22.5%,?,?,.,.,.,.
C(=C\c1ccccc1)/CN1CCN(C(c2nnnn2C2CCCC2)C2CC2)CC1 (stereo unspecified),-8.4%,0.0%,-27.0%,7.94µM*,-10.2%,?,?,-23.6%,-15.4%,11.6%
CC(C)C(NS(C)(=O)=O)c1nnc2n1CCN(Cc1ccc(C#CC(C)(C)O)cc1)CC2 (stereo unspecified),.,.,.,.,.,i,.,.,.,.
Cc1ccc(NS(=O)(=O)c2ccc(OCC(=O)Nc3cccc([N+](=O)[O-])c3)c(C)c2)cc1,12.6µM*,?,-20.1%,11.2µM*,?,?,-77.8%,-24.6%,10.2%,37.1%
O=C(Nc1ccc([N+](=O)[O-])cc1)Nc1ccc(Cl)cc1F,-11.8%,?,2.82µM*,2.24µM*,-2.8%,i,?,?,4.11µM*,26.0%
Cc1ccc2c(=O)cc(C(=O)Nc3ccc(S(=O)(=O)N(C)Cc4ccccc4)cc3)oc2c1C,.,-7.9%,-0.1%,1.7%,.,i,.,.,.,.
COc1cc(/C=C/c2ccc3cccc(O)c3n2)cc(Br)c1OC,?,-37.9%,4.6%,-18.2%,?,?,.,.,.,.
CCOc1ccc2nc3cc(NCc4ccc(OC)cc4)ccc3c(N)c2c1,?,.,10µM*,7.94µM*,?,i,3.26µM*,7.31µM*,?,44.6%
CCc1ccc(NC(=O)CN2C(=O)C(c3ccc(C)cc3)=NC23CCCCC3)cc1,.,.,-17.3%,.,.,.,.,.,.,.
CC(C)c1ccc2oc(-c3ccc(Cl)c(NC(=O)c4cccs4)c3)nc2c1,.,24.0%,-26.4%,-2.8%,.,i,.,.,.,.
CCCCOc1ccc(CSCCNC(=S)Nc2ccccc2)cc1,?,-24.3%,-16.9%,7.94µM*,-19.3%,?,?,-15.7%,8.7%,-10.0%
Cc1ccc(OCCNC(=O)/C=C/c2ccc([N+](=O)[O-])cc2)cc1C,-14.5%,-7.0%,-0.5%,?,-8.7%,i,-23.3%,-1.6%,-8.6%,1.7%
CCOc1ccc(CCNC(=O)c2ccc(-c3nc(COc4ccc(C)cc4)c(C)o3)cc2)cc1,.,0.6%,-1.2%,?,.,i,.,.,.,.
Clc1ccc2nc(-c3cccc(Br)c3)c(Cc3ccsc3)n2c1,11.1%,56.9%,-10.7%,10µM*,10.6%,i,?,?,?,0.3%
CCc1nc2ccc(C(=O)N3CCN(c4cccc(C(F)(F)F)c4)CC3)cc2nc1CC,-27.1%,-19.1%,-11.9%,20µM*,-11.6%,i,?,-23.6%,?,15.9%
CN(C)c1ccc(/C=C/c2ccnc3ccc(F)cc23)cc1,.,.,-30.7%,-3.2%,.,.,.,.,.,.
CC(=O)c1ccc2c(c1)N(Cc1ccc3ccccc3c1)C(=O)C(C)S2 (stereo unspecified),?,-19.8%,-16.8%,7.94µM*,?,i,20.6µM*,4.3%,-11.4%,2.9%
FC(F)(F)c1cccc(-c2nc3nc(Cl)c(Cl)nc3[nH]2)c1,?,.,-33.0%,2.24µM*,?,i,6.51µM*,6.51µM*,5.17µM*,63.9%
